Experiment [1] is described as follows: Nuclear factor erythroid 2-related factor 2/antioxidant responsive element (Nrf2/ARE) small molecule agonists: qHTS cell viability counter screen in human keratinocytes (AID 1919968; active = well fitted curve in the direction sought with a large enough effect in the repeat runs; an effect the other way counts as inactive or inconclusive; also: nearly all actives have a fitted effect of over 55% in size; also: potency is read from the fitted curve at half-maximal effect). A digest of the protocol: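 Cells of the KeratinoSens line were plated at 1,500 per well and left for 5 h before compound transfer from DMSO stocks. After a 23 h incubation (37 C, 5% CO2), CellTiter-Fluor was added. Signal was taken as fluorescence intensity 1 h later.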

Experiment [2] concerns the target Gonadotropin-releasing hormone receptor (Homo sapiens) (UniProt P30968). In words: Human gonadotropin-releasing hormone receptor (GnRHR) small molecule agonists, calcium flux assay in GnRHR-HEK293 cells (AID 1920063). Also: nearly all actives have a fitted effect of over 35% in size. The procedure, abridged:
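Compounds dissolved in DMSO are pin-transferred onto dye-loaded GnRHR-HEK293 cells, which were seeded 18 h before at 37 C/5% CO2. Calcium signal is read as fluorescence intensity at 1 s intervals for 3 min.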
For orientation: Calcium flux is commonly read through the fluorescence of an indicator in the cells.

Experiment [3] addresses KiSS-1 receptor (Homo sapiens) (UniProt Q969F8). In words: Human kisspeptin (KISS1R) small molecule agonists, calcium flux assay in KISS1R-HEK293 cells (AID 1920064; active = well fitted curve in the direction sought with a large enough effect in the repeat runs; an effect the other way counts as inactive or inconclusive). A digest of the protocol: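 Cell line: HEK293, stable human KISS1R. Dye loading 1 h at 37 C after 18 h culture. Read: kinetic fluorescence, 480/540 nm, 3 min at 1 s intervals.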
The nature of experiment [4]: G protein-coupled receptor (GPCR) small molecule agonists, calcium flux assay: HEK293 wild type cell line counter screen (AID 1920065). The procedure, abridged: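 Tox21 10K compounds, 15 concentrations each in triplicate, pin-transferred in DMSO onto dye-loaded cells; kinetic read at 480/540 nm for 3 min, 1 s intervals.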
Experiment [5] is described as follows: p53 small molecule agonists, cell-based qHTS assay with human liver microsomes (AID 1963577). The procedure, abridged:
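p53RE-bla reporter cells were pre-incubated 5 h at 37 C, then treated with compounds plus human liver microsomes (0.5 mg/mL final) and NADPH (0.5 mg/mL final) for 16 h at 37 C. Beta-lactamase activity was read by LiveBLAzer fluorescence after 2 h at room temperature.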
On the technique in general: qHTS replaces the single test concentration by a dilution series.

Experiment [6] in a line: p53 small molecule agonists, cell-based qHTS assay with rat liver microsomes (AID 1963578). The procedure, abridged: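 p53RE-bla cells were exposed to compounds together with rat liver microsomes (0.5 mg/mL final) and NADPH (0.5 mg/mL final) for 16 h at 37 C, then read by LiveBLAzer beta-lactamase fluorescence after 2 h at room temperature.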
The nature of experiment [7]: p53 small molecule agonists, cell-based qHTS assay with human liver microsomes: qHTS cell viability counter screen (AID 1963579). Also: nearly all actives have a fitted effect of over 45% in size. The procedure, abridged:
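p53RE-bla cells (4,000/well) were pre-incubated 5 h at 37 C, then given compounds in DMSO plus human liver microsomes (0.5 mg/mL final) and NADPH (0.5 mg/mL final) for 16 h at 37 C. Viability was read by CellTiter-Glo luminescence.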

Experiment [8] can be described thus: p53 small molecule agonists, cell-based qHTS assay with rat liver microsomes: qHTS cell viability counter screen (AID 1963580). Also: nearly all actives have a fitted effect of over 45% in size. The procedure, abridged: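 Luminescent ATP readout (CellTiter-Glo, 30 min at room temperature) reports viability of p53RE-bla HCT-116 cells after 16 h at 37 C with test compounds under metabolic activation by rat liver microsomes and NADPH at 0.5 mg/mL final each.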

Experiment [9] is described as follows: p53 small molecule agonists, cell-based qHTS assay: qHTS cell viability counter screen (AID 1963581). Also: nearly all actives have a fitted effect of over 45% in size. Also: potency is read from the fitted curve at half-maximal effect. The procedure, abridged:
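ATP content measured by luminescence in HCT-116 p53RE-bla cells treated 16 h at 37 C, same wells as the reporter screen.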

Experiment [10] in a line: p53 small molecule agonists, cell-based qHTS assay (AID 1963582; active = well fitted activation curve with a large enough effect in the signal ratio in the repeat runs, not every such curve was filed as active; the % refers to the signal ratio). The procedure, abridged: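 16 h compound exposure (37 C) of p53 response element–bla cells, preceded by 5 h recovery at 37 C/5% CO2; read-out via LiveBLAzer B/G FRET substrate, 2 h RT, fluorescence intensity.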
Experiment [11] deals with 5-hydroxytryptamine receptor 2A (Homo sapiens) (UniProt P28223). Briefly: 5-hydroxytryptamine receptor 2A (HTR2A) small molecule antagonists, cell-based qHTS assay (AID 1963586). Also: nearly all actives have a fitted effect of over 45% in size. Also: potency is read from the fitted curve at half-maximal effect. The procedure, abridged:
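CHO cells stably expressing human HTR2A were plated for 18 h at 37 C, then loaded with calcium dye for 1 h. Compounds were preincubated 5 min at room temperature before DOI (4 nM solution) was added. Kinetic fluorescence was read for 3 min.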

For experiment [12] the target is unchanged. In words: 5-hydroxytryptamine receptor 2A (HTR2A) small molecule agonists, cell-based qHTS assay (AID 1963587). Also: nearly all actives have a fitted effect of over 30% in size. The procedure, abridged:
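HTR2A-CHO cells, plated 18 h at 37 C/5% CO2, dye-loaded 1 h at 37 C; compounds in DMSO added by pin tool (agonist mode). Intracellular calcium flux read as kinetic fluorescence on FDSS over 2 min at 1 s intervals.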

The target in experiment [13] is Muscarinic acetylcholine receptor M1 (Homo sapiens) (UniProt P11229). Briefly: Cholinergic receptor muscarinic 1 (CHRM1) small molecule antagonists, cell-based qHTS assay (AID 1963588). Also: nearly all actives have a fitted effect of over 40% in size. A digest of the protocol: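 Compounds were tested at 15 concentrations in three independent runs. Dye-loaded CHRM1-CHO cells were exposed 5 min at room temperature before stimulation by acetylcholine added at 50nM. Intracellular calcium was read kinetically on FDSS for 3 min.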

For experiment [14] the target is unchanged. In words: Cholinergic receptor muscarinic 1 (CHRM1) small molecule agonists, cell-based qHTS assay (AID 1963589). Also: nearly all actives have a fitted effect of over 35% in size. A digest of the protocol:
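Homogeneous fluorescence calcium flux, agonist mode. Human M1-expressing CHO cells; compound dosed at 15 concentrations, three independent runs; signal sampled every 1 sec.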

Experiment [15] has as its target Beta-2 adrenergic receptor (Homo sapiens) (UniProt P07550). In words: Adrenergic beta2 receptor (ADRB2) small molecule antagonists, cell-based qHTS assay (AID 1963592). Also: nearly all actives have a fitted effect of over 50% in size. Also: potency is read from the fitted curve at half-maximal effect. A digest of the protocol: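 Assay format: CHO-ADRB2 cells, 18-20hr seeding at 37C/5% CO2, then compound plus 1nM isoproterenol agonist mix for 0.5hr RT. Homogeneous time-resolved fluorescence cAMP detection after 1hr, expressed as 665/615 nm ratio.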

Experiment [16] addresses D(2) dopamine receptor (Homo sapiens) (UniProt P14416). Briefly: Dopamine D2 receptor (DRD2) small molecule antagonists, cell-based qHTS assay (AID 1963595; active = well fitted inhibition curve with a large enough effect in the signal ratio in the repeat runs, with a control signal flat; the % refers to the signal ratio; also: potency is read from the fitted curve at half-maximal effect). The procedure, abridged:
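DRD2-HEK293; 0.1 mM Ro20-1724; cpd 10 min RT; NKH477 200 nM + quinpirole 12 nM, 30 min RT; HTRF cAMP (cAMP-d2/anti-cAMP cryptate), 665/620 nm ratio after 1 h.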

Experiment [17] in a line: Nuclear factor erythroid 2-related factor 2/antioxidant responsive element (Nrf2/ARE) small molecule agonists: luciferase reporter gene qHTS assay in human keratinocytes (AID 1919969). Also: nearly all actives have a fitted effect of over 35% in size. Also: potency is read from the fitted curve at half-maximal effect. A general note: Reporter assays use an easily measured gene product as a stand-in for the process of interest.
Experiment [18] is described as follows: cAMP Responsive Elements (CRE) small molecule agonists, cell-based qHTS assay (AID 1963590). A digest of the protocol:
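HEK 293T cells stably bearing CRE-bla were plated at 2,000 cells per well and rested 18 h. Compounds, positive controls or DMSO were added for 3 h at 37 C. LiveBLAzer B/G substrate was then loaded for 2 h at room temperature.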

Experiment [19] in a line: cAMP Responsive Elements (CRE) small molecule antagonists, cell-based qHTS assay (AID 1963591; active = well fitted inhibition curve with a large enough effect in the signal ratio in the repeat runs, not every such curve was filed as active; the % refers to the signal ratio). The procedure, abridged: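 First, CRE-bla HEK293T cells settled 18 h at 37 C. Next, compound and 0.25 uM final NKH477 were applied for 3 h. Last, LiveBLAzer B/G substrate was loaded for 2 h at room temperature.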
Experiment [20] deals with D(2) dopamine receptor (Homo sapiens) (UniProt P14416). Briefly: Dopamine D2 receptor (DRD2) small molecule agonists, cell-based qHTS assay (AID 1963594). Also: nearly all actives have a fitted effect of over 35% in size. A digest of the protocol:
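HEK293 cells stably expressing DRD2 were cultured 24 h at 37 C, then given Ro20-1724 (0.1 mM final) and compounds for 10 min at room temperature. NKH477 (200nM) was then added for 30 min. cAMP was read by HTRF.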

A number with no mark means an inactive call. Records with an inconclusive call do not appear. The source made the active and inactive calls. Unless noted, calls follow the shape of the full dose curve.

5-hydroxytryptamine receptor 2A (Homo sapiens), sequence (P28223 whole entry, looked up): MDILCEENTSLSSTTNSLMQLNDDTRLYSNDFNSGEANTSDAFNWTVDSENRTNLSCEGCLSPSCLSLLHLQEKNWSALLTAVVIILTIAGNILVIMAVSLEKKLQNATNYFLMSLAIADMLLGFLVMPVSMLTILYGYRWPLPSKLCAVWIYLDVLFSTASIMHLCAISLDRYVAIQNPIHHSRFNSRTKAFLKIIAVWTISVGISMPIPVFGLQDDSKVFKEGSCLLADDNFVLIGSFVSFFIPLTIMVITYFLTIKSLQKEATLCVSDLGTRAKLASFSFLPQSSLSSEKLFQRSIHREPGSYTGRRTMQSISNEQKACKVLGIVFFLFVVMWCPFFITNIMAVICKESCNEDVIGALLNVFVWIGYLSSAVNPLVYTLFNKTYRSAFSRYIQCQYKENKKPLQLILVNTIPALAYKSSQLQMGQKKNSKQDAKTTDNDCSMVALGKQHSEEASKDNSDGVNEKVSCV
Beta-2 adrenergic receptor (Homo sapiens), sequence (P07550 whole entry, looked up): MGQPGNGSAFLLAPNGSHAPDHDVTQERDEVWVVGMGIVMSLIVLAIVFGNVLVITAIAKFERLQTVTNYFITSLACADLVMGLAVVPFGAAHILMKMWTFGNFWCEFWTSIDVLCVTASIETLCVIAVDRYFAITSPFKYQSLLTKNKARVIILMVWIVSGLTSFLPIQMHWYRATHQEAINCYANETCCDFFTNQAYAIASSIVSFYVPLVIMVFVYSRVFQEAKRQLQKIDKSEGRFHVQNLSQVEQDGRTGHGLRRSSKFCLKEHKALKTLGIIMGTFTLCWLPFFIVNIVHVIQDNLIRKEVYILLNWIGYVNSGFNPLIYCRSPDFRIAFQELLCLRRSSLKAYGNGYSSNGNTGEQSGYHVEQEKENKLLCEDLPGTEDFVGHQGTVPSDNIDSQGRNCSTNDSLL
D(2) dopamine receptor (Homo sapiens), sequence (P14416 whole entry, looked up): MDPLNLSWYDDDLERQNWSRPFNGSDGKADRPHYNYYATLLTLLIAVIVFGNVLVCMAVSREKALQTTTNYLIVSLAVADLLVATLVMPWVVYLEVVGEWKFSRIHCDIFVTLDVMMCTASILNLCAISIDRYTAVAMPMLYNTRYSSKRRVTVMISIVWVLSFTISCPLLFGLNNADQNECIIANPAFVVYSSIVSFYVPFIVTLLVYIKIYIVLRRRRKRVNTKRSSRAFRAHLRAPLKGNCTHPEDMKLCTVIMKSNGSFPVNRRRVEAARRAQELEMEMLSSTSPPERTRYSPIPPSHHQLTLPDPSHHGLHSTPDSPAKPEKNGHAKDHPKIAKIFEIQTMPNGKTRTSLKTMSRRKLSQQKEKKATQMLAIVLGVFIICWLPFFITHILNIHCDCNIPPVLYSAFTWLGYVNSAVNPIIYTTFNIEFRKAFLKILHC
Muscarinic acetylcholine receptor M1 (Homo sapiens), sequence (P11229 whole entry, looked up): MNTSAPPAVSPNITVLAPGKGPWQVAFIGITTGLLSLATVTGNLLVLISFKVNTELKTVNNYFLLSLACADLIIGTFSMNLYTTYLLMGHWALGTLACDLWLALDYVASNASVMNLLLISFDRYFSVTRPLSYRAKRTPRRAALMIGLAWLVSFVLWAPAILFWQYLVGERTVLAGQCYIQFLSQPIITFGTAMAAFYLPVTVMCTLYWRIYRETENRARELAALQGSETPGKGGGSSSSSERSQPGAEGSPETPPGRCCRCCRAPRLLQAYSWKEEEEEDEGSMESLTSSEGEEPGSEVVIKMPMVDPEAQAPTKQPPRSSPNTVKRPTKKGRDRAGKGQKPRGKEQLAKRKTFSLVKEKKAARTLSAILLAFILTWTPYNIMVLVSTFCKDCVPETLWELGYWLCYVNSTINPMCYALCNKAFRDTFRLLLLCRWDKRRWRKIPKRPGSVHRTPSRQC
KiSS-1 receptor (Homo sapiens), sequence (Q969F8 whole entry, looked up): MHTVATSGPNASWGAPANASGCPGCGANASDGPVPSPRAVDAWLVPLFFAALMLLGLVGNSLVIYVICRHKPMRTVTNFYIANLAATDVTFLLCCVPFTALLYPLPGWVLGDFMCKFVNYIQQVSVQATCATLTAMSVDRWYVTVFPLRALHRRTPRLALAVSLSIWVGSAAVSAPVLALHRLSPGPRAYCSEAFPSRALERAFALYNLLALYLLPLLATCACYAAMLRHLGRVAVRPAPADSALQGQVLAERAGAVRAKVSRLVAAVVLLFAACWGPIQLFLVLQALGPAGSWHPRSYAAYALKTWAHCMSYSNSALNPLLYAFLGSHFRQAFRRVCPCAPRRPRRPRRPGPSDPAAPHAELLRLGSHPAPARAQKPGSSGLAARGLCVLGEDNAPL
Gonadotropin-releasing hormone receptor (Homo sapiens), sequence (P30968 whole entry, looked up): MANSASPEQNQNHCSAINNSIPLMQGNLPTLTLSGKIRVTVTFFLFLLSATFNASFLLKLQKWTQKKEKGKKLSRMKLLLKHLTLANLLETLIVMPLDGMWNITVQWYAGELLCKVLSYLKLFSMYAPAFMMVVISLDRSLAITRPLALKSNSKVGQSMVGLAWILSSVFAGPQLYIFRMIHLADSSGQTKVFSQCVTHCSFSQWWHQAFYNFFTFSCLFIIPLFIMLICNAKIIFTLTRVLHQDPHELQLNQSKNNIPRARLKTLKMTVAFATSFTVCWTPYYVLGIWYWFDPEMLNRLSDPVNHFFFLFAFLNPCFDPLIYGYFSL

For `Oc1ccc2[nH]cc(CCCCN3CC=C(c4ccccc4)CC3)c2c1`, the Potency entry in [1], in experiment [2], in [3], in [4], in experiment [5] and in experiment [6] was “inactive” in each case. Further, the Potency result in [7], in experiment [8], in [9], in experiment [10], in experiment [12] and in experiment [13] was “inactive” throughout. Moreover, the Potency result in experiment [14] and in experiment [16] was “inactive” throughout. Also, the Potency was 0.818 µM (active) in experiment [11] and 26.6 µM (active) in experiment [15].
`Cc1ccccc1`: the Potency entry in experiment [1], in [17], in [5], in experiment [6], in experiment [7] and in [8] was “inactive” throughout. Moreover, the Potency entry in experiment [9] and in experiment [10] was “inactive” each time.
In the case of `CCS(=O)(=O)c1cccnc1S(=O)(=O)NC(=O)Nc1nc(OC)cc(OC)n1`, the Potency entry in experiment [1], in experiment [2], in experiment [3], in [4], in experiment [5] and in experiment [6] was “inactive” throughout. Moreover, the Potency entry in [7], in [8], in experiment [9], in experiment [10], in experiment [11] and in experiment [12] was “inactive” in each case. Moreover, the Potency result in experiment [13], in [14], in experiment [18], in [19], in experiment [15] and in [20] was “inactive” throughout. The Potency entry in experiment [16] was “inactive”.
With `CC(C)Br`, the Potency result in experiment [1], in experiment [2], in experiment [3], in experiment [4], in [5] and in [6] was “inactive” throughout. The Potency result in experiment [7], in [8], in experiment [9], in experiment [10], in experiment [11] and in experiment [12] was “inactive” in each case. Also, the Potency entry in experiment [13], in experiment [14], in experiment [19], in experiment [15], in [20] and in experiment [16] was “inactive” in each case.
As for `CC(Cc1ccccc1)NCc1ccccc1Cl` (stereo unspecified), the Potency entry in experiment [1], in experiment [2], in [3], in experiment [4], in experiment [5] and in [6] was “inactive” in each case. Moreover, the Potency result in experiment [7], in experiment [8], in experiment [9], in experiment [10], in experiment [11] and in [12] was “inactive” in each case. Further, the Potency entry in experiment [13], in experiment [14], in [18], in [19] and in experiment [20] was “inactive” in each case.
In the case of `O=[N+]([O-])c1ccc(Cl)c(Cl)c1Cl`, the Potency entry in experiment [1], in experiment [2], in experiment [3], in [4], in experiment [5] and in experiment [6] was “inactive” each time. The Potency entry in experiment [7], in experiment [8], in experiment [9], in experiment [10], in experiment [11] and in [12] was “inactive” in each case. Also, the Potency result in experiment [14], in experiment [18], in [19], in experiment [15], in [20] and in experiment [16] was “inactive” throughout.
For `C=CCC1=C(C)C(OC(=O)C2C(C=C(C)C)C2(C)C)CC1=O` (stereo unspecified), the Potency in [1] is 34.4 µM (active); in experiment [17], 23 µM (active); in experiment [9] it was 28.9 µM (active); in [16], 57.8 µM (active). The Potency result in experiment [3], in experiment [6], in [12], in experiment [14] and in experiment [15] was “inactive” throughout.
Take `COC1=CC(=O)O[C@@H](/C=C/c2ccccc2)C1`: the Potency entry in [1], in [2], in [3], in experiment [4], in experiment [5] and in experiment [6] was “inactive” throughout. For the same compound, the Potency entry in experiment [7], in experiment [8], in experiment [9], in experiment [10], in experiment [11] and in experiment [12] was “inactive” throughout. Also, the Potency result in experiment [13], in experiment [15], in [20] and in experiment [16] was “inactive” each time.
